Inconclusive results are not listed. The source made the active and inactive calls. Unless noted, the call rests on the fitted dose curve; in most records, active means well fitted curve in the direction sought with a large enough effect in the repeat runs; inconclusive means weak or mixed curves; inactive means no such curve, though single readings can be large; an effect the other way counts as inactive or inconclusive.
Assays:
[1] = qHTS assay to identify small molecule antagonists of the estrogen related receptor (ERR) signaling pathway - cell viability counter screen (AID 1224818);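 further: series mostly up to about 46 µM; viability measured after 17.5 h of compound exposure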
Outline: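 Cytotoxicity counter screen: fluorescence from CellTiter-Fluor, added after 17.5 h compound exposure at 37 C and read 30 min later. ERR cell line seeded at 2,000 cells/well, preincubated 6 h before dosing.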

[2] = qHTS assay to identify small molecule agonists of the estrogen related receptor (ERR) signaling pathway (AID 1224820)
Outline: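 Following a 6 h settling period, 2,000 ERR cells per well receive DMSO-dissolved compounds by pin tool and incubate 18 h at 37 C; agonist activity is scored from One-Glo luminescence read 30 min post-addition.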

[3] = test system: estrogen-related receptor alpha (ERRalpha) with PGC-1alpha coactivator, human; assay: qHTS assay to identify small molecule antagonists of the estrogen related receptor signaling pathway with the pleiotropic PPARgamma coactivator (PGC) (AID 1224821; calls by dose curve;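 further: series mostly up to about 46 µM; lower luminescence signal means antagonism of PGC/ERR signalling; nearly all actives have a fitted effect of over 50% in size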)
Outline: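 Screening used NTP's PGC/ERR cells, dosed via pin tool with compound in DMSO alongside positive and negative controls. After 18 h at 37 C, One-Glo reagent sat 30 min at room temperature before luminescence detection.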

[4] = qHTS assay to identify small molecule agonists of the estrogen related receptor signaling pathway with the pleiotropic PPARgamma coactivator (PGC) (AID 1224823)
Outline: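 In this quantitative high-throughput screen, an 18 h, 37 C treatment of PGC/ERR cells with compounds in DMSO preceded a One-Glo luminescence read taken after 30 min at room temperature.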

[5] = qHTS assay to identify small molecule antagonists of the estrogen related receptor signaling pathway with the pleiotropic PPARgamma coactivator (PGC) cell viability counter screen (AID 1224822; further: series mostly up to about 46 µM)
Outline: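 Viability counter-screen read by fluorescence intensity after 30 min with CellTiter-Fluor at 37 C; PGC/ERR reporter cells were exposed to compounds for 17.5 h at 37 C following a 6 h preincubation.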

[6] = qHTS assay for small molecules that induce genotoxicity in human embryonic kidney cells expressing luciferase-tagged ATAD5 (AID 651632); further: nearly all actives have a fitted effect of over 15% in size
Outline: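 A rise in luciferase signal from ATAD5-tagged HEK293T cells marks genetic stress. Cells were exposed to compounds for 16 hr at 37C, 5% CO2, then luciferase was quantified after a 30 min room-temperature incubation with Amplite.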

[7] = qHTS assay for small molecules that induce genotoxicity in human embryonic kidney cells expressing luciferase-tagged ATAD5 - cell viability (AID 651634; calls by dose curve; further: nearly all actives have a fitted effect of over 25% in size)
Outline: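 Cytotoxicity counter-readout: after 15.5 hr compound treatment at 37C, live-cell protease activity in ATAD5-luciferase HEK293T cells measured by CellTiter-Fluor fluorescence, 30 min development at 37C.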

[8] = qHTS assay for small molecule disruptors of the mitochondrial membrane potential - cell viability (AID 720634; calls by dose curve;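 further: human HepG2 liver cancer cells; series mostly up to about 83 µM; nearly all actives have a fitted effect of over 20% in size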)
Outline: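 Cytotoxicity was quantified from ATP content by CellTiter-Glo luminescence in the same wells as the MMP dye read-out. HepG2 (2,000 cells/well) were plated overnight and exposed to compounds for 1 hr at 37 C.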

[9] = qHTS assay to test for compound auto fluorescence at 590 nm (red) in HepG2 cells (AID 720674)
Outline: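 HepG2 cells, 2,000 per well in MEM with 10% FBS, attached overnight at 37 C, then got 23 nL compound or DMSO. After 1 hr at 37 C, 5% CO2, red fluorescence was read at 540/590 nm against Rose Bengal sodium as reference.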

[10] = qHTS assay to test for compound auto fluorescence at 535 nm (green) in HepG2 cells (AID 720675)
[11] = qHTS assay to test for compound auto fluorescence at 460 nm (blue) in HEK293 cells (AID 720678)
Outline: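 HEK293, 2,000 cells/well, 10% dialyzed FBS; attach 4-5 hr 37C; pin compound or DMSO; o/n 37C/5% CO2; fluorescence 405/460 nm; triamterene-equivalent units.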

[12] = qHTS assay to test for compound auto fluorescence at 590 nm (red) in HEK293 cells (AID 720679)
Outline: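 Intensity at 540nm excitation and 590nm emission is reported as Rose Bengal sodium-equivalent autofluorescence. Measurements followed overnight exposure (37C, 5% CO2) of HEK293 cells, 2,000 per well, to 23 nL compound.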

[13] = qHTS assay to test for compound auto fluorescence at 535 nm (green) in HEK293 cells (AID 720680)
[14] = qHTS assay to test for compound auto fluorescence at 460 nm (blue) in HEK293 cell free culture (AID 720681)
Outline: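 Compounds were added to cell-free DMEM with 10% FBS and fluorescence read directly. The blue channel used 405 nm excitation and 460 nm emission, with triamterene as the reference fluorophore.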

[15] = qHTS assay to test for compound auto fluorescence at 535 nm (green) in HEK293 cell free culture (AID 720682)
Outline: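 Fluorescein serves as the green reference fluorophore; each compound's intrinsic emission at 535 nm (excitation 485 nm) is reported as an equivalent amount of that dye, measured in serum-containing DMEM without cells.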

[16] = qHTS assay to test for compound auto fluorescence at 590 nm (red) in HEK293 cell free culture (AID 720683)
Outline: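 Cell-free wells of DMEM with 10% FBS received compound, and intrinsic fluorescence was read at excitation/emission 540/590 nm. Values expressed as equivalence to Rose Bengal sodium.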

[17] = qHTS assay to test for compound auto fluorescence at 590 nm (red) in HepG2 cell free culture (AID 720684)
Outline: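 Rose Bengal sodium served as the reference for red signal. Test compounds were dispensed into serum-containing MEM (10% FBS) without cells, and plates were read at 540/590 nm.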

[18] = qHTS assay to test for compound auto fluorescence at 460 nm (blue) in HepG2 cell free culture (AID 720685)
Outline: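 Cell-free plates of MEM plus 10% FBS received 23 nL compound or DMSO vehicle; blue-channel (405/460 nm) intensity scored against triamterene as reference fluorophore.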

[19] = qHTS assay to test for compound auto fluorescence at 535 nm (green) in HepG2 cell free culture (AID 720686)
[20] = qHTS assay to test for compound auto fluorescence at 460 nm (blue) in HepG2 cells (AID 720687)
Outline: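 HepG2 cells in MEM with 10% FBS, attached overnight at 37 C, were exposed to compound or DMSO for 1 hr at 37 C, 5% CO2. Blue fluorescence was read at 405/460 nm, with triamterene as reference fluorophore.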

[21] = molecular target: Glucocorticoid receptor (Homo sapiens) (UniProt P04150); assay: qHTS assay to identify small molecule antagonists of the glucocorticoid receptor (GR) signaling pathway (AID 720692; active means well fitted inhibition curve with a large enough effect in the signal ratio in the repeat runs, not every such curve was filed as active; the % refers to the signal ratio)
Sequence of Glucocorticoid receptor (Homo sapiens) (P04150 whole entry, looked up): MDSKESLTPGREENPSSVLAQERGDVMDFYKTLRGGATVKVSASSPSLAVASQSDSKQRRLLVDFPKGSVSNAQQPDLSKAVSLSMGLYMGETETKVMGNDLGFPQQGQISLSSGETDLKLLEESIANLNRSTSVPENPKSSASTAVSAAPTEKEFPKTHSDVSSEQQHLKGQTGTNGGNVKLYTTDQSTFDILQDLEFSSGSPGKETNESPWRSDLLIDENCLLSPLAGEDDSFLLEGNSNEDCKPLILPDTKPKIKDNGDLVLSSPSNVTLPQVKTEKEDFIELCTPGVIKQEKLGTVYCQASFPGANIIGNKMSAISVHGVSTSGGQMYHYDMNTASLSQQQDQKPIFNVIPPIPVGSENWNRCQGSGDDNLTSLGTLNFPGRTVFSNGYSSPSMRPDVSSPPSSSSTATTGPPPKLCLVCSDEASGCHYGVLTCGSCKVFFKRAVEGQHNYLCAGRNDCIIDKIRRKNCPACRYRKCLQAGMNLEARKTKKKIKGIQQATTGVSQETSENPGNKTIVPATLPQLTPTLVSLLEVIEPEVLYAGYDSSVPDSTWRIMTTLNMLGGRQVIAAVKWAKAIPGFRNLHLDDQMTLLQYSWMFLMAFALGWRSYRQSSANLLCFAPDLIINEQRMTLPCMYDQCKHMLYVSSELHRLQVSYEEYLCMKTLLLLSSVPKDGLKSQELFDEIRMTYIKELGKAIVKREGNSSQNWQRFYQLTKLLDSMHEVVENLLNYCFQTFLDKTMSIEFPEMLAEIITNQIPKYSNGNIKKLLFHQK
Outline: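 Inhibition of dexamethasone-driven (5 nM final) beta-lactamase expression was measured in GRE-reporter HeLa cells over 18 h at 37C. Fluorescence was read after 2 h with the B/G FRET substrate at room temperature.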

[22] = qHTS assay to identify small molecule antagonists of the glucocorticoid receptor (GR) signaling pathway - cell viability counter screen (AID 720693); further: nearly all actives have a fitted effect of over 55% in size
[23] = qHTS assay for identifying genotoxic compounds that show differential cytotoxicity against isogenic chicken DT40 cell lines with known DNA damage response pathways - wild type cell line (AID 743012); further: potency means the concentration at half of the fitted maximal effect; nearly all actives have a fitted effect of over 60% in size
Outline: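 Viability by ATP luminescence (CellTiter-Glo, 30 min RT) after 40 h compound treatment at 37 C/5% CO2, using 300 parental DNA repair-proficient DT40 cells per well.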

[24] = qHTS assay for identifying genotoxic compounds that show differential cytotoxicity against isogenic chicken DT40 cell lines with known DNA damage response pathways - Rev3 mutant cell line (AID 743014); further: potency means the concentration at half of the fitted maximal effect; nearly all actives have a fitted effect of over 55% in size
[25] = qHTS assay for identifying genotoxic compounds that show differential cytotoxicity against isogenic chicken DT40 cell lines with known DNA damage response pathways - Rad54/Ku70 mutant cell line (AID 743015); further: potency means the concentration at half of the fitted maximal effect; nearly all actives have a fitted effect of over 60% in size
[26] = molecular target: Androgen receptor (Homo sapiens) (UniProt P10275); assay: qHTS assay to identify small molecule antagonists of the androgen receptor (AR) signaling pathway (AID 743035; active means well fitted inhibition curve with a large enough effect in the signal ratio in the repeat runs, not every such curve was filed as active; the % refers to the signal ratio)
Sequence of Androgen receptor (Homo sapiens) (P10275 whole entry, looked up): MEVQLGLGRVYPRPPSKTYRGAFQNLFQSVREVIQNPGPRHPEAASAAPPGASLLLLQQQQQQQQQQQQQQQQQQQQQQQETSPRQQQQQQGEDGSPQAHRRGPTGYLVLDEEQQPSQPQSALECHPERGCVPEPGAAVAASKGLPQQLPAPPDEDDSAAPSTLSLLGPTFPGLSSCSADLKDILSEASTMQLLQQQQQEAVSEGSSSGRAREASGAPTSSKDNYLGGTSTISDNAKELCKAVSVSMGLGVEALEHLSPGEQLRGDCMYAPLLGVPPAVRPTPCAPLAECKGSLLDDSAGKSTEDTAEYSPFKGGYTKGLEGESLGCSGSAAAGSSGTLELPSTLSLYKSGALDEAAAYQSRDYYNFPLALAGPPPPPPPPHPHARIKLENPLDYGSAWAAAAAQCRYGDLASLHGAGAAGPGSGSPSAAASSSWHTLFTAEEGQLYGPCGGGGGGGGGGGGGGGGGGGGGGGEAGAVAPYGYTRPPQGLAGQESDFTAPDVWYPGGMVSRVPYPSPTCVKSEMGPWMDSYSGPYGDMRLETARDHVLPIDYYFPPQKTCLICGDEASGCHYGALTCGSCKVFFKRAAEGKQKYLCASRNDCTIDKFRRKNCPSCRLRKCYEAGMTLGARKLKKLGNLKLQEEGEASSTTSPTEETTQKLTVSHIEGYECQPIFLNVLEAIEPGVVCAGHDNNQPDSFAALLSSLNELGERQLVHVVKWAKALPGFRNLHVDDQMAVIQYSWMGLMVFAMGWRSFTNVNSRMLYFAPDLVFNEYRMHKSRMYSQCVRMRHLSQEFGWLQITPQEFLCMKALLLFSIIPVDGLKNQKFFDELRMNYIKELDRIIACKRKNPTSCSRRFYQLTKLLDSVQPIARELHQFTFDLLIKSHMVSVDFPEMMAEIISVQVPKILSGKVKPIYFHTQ
Outline: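 Antagonist mode: AR-bla HEK293 cells co-treated with test compounds and agonist R1881 for 16 h at 37C, 5% CO2. Beta-lactamase activity read as FRET fluorescence after 2 h room-temperature substrate loading.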

[27] = molecular target: Androgen receptor (Homo sapiens) (UniProt P10275); assay: qHTS assay to identify small molecule agonists of the androgen receptor (AR) signaling pathway using the MDA cell line (AID 743040; further: nearly all actives have a fitted effect of over 20% in size)
Outline: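 Luciferase read-out, ONE-Glo, 30 min RT. Cells: MDA-kb2 AR-luc, MMTV promoter with AR and GR response elements. Compound exposure 16 h, 37C, 0% CO2, after 5 h pre-incubation. qHTS agonist mode.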

[28] = qHTS assay to identify small molecule antagonists of the thyroid receptor (TR) signaling pathway - cell viability counter screen (AID 743064); further: potency means the concentration at half of the fitted maximal effect; nearly all actives have a fitted effect of over 50% in size
Outline: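 Fluorescence from CellTiter-Fluor, added after 23.5 h exposure at 37 °C, reported viability of GH3.TRE-Luc cells co-treated with compound and 1 nM T3. Measured in the same wells as the luciferase TR readout.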

[29] = qHTS assay to identify small molecule antagonists of the thyroid receptor (TR) signaling pathway (AID 743065); further: potency means the concentration at half of the fitted maximal effect; nearly all actives have a fitted effect of over 55% in size
Outline: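 GH3.TRE-Luc rat pituitary cells (two TREs driving luciferase) were dosed with compound, then stimulated with 1 nM T3 (final) for 23.5 h at 37 C. ONE-Glo luminescence was the read-out, with CellTiter-Fluor fluorescence as the cytotoxicity counter-screen.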

[30] = qHTS assay to identify small molecule antagonists of the estrogen receptor alpha (ER-alpha) signaling pathway - cell viability counter screen (AID 743074; calls by dose curve;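 further: HEK293 cells carrying ER-alpha-UAS-bla reporter stimulated with 17beta-estradiol; nearly all actives have a fitted effect of over 45% in size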)
[31] = qHTS assay to identify small molecule antagonists of the estrogen receptor alpha (ER-alpha) signaling pathway using the BG1 cell line - cell viability counter screen (AID 743081);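 further: compound given together with 17beta-estradiol as the ER stimulus; series mostly up to about 70 µM; nearly all actives have a fitted effect of over 45% in size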
[32] = qHTS assay to identify aromatase inhibitors - cell viability counter screen (AID 743084);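 further: cells stimulated with testosterone during compound exposure; nearly all actives have a fitted effect of over 55% in size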
[33] = qHTS assay to identify small molecule that activate the aryl hydrocarbon receptor (AhR) signaling pathway - cell viability counter screen (AID 743086);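 further: HepG2 liver cells carrying the AhR DRE luciferase reporter; series mostly up to about 70 µM; nearly all actives have a fitted effect of over 45% in size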
Outline: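 HepG2-AhR-luc (HG2L7.5c1) cells, 4000/well, treated 24 h at 37 C with compound; viability measured as CellTiter-Fluor fluorescence after 30 min in the same wells as the luciferase read.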

[34] = molecular target: Peroxisome proliferator-activated receptor gamma (Homo sapiens) (UniProt P37231); assay: qHTS assay to identify small molecule agonists of the peroxisome proliferator-activated receptor gamma (PPARg) signaling pathway (AID 743094; active means well fitted activation curve with a large enough effect in the signal ratio in the repeat runs, not every such curve was filed as active; the % refers to the signal ratio)
Sequence of Peroxisome proliferator-activated receptor gamma (Homo sapiens) (P37231 whole entry, looked up): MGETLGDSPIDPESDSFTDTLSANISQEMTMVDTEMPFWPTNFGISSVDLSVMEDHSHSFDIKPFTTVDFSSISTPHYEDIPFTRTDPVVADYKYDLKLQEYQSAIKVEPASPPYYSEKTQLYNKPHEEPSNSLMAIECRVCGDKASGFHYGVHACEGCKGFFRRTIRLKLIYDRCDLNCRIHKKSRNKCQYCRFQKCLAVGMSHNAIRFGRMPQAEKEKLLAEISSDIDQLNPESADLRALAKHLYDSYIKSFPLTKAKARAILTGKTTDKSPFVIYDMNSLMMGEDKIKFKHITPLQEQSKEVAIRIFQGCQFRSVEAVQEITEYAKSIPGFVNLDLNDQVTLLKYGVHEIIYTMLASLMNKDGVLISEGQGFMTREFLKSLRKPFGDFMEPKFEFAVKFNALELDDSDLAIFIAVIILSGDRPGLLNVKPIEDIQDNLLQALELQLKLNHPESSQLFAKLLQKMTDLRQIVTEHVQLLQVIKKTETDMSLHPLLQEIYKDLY
Outline: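 Agonist activity was taken from a beta-lactamase reporter (FRET substrate, 1 h at room temperature) in HEK293H cells carrying a PPARg UAS-bla construct. Compounds in DMSO were incubated 17 h at 37C after a 5 h cell pre-incubation.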

[35] = molecular target: Nuclear receptor subfamily 1 group I member 2 (Homo sapiens) (UniProt O75469); assay: CYP3A4 induction through human pregnane X receptor (PXR) by small molecules, qHTS assay (AID 1346984); further: potency means the concentration at half of the fitted maximal effect; nearly all actives have a fitted effect of over 40% in size
Outline: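 Read-out is luminescence after One-Glo addition, following a 3 hr, 37C incubation with Luciferin-IPA CYP3A4 substrate (3uM final). Before that, compounds were on DPX-2 cells (HepG2 co-transfected with PXR element plus CYP3A4-promoter luciferase) for 24 hr at 37C.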

[36] = molecular target: Nuclear receptor subfamily 1 group I member 2 (Homo sapiens) (UniProt O75469); assay: Human pregnane X receptor (PXR) activation by small molecules, qHTS assay (AID 1346985); further: nearly all actives have a fitted effect of over 40% in size
Outline: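 DPX-2 cells (HepG2 co-transfected with a PXR response element and a CYP3A4-promoter luciferase construct) were seeded at 2,000 per well, rested 5 hr at 37C, then exposed to DMSO-dissolved compounds for 24 hr. Activation was read as luciferase luminescence.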

Measured: Potency

NCCc1c[nH]c2ccc(O)cc12
inactive: [1] | [2] | [3] | [4]

NC(=O)COc1c(F)cc(SCCNS(=O)(=O)c2ccccc2)cc1F
inactive: [1] | [2] | [3] | [4]

C#CCN[C@H](C)Cc1ccccc1
inactive: [1] | [2] | [3] | [5] | [4]

CN[C@@H]1C[C@@H](c2ccc(Cl)c(Cl)c2)c2ccccc21
active: [23] 5.96 µM | [24] 11.9 µM | [25] 11.9 µM | [28] 11.9 µM | [29] 11.9 µM | [35] 28.2 µM
inactive: [6] | [7] | [8] | [9] | [10] | [11] | [12] | [13] | [14] | [15] | [16] | [17] | [18] | [19] | [20] | [21] | [22] | [26] | [27] | [30] | [31] | [32] | [33] | [34] | [1] | [2] | [3] | [36]

CC(=O)NBr
inactive: [1] | [2] | [3] | [5] | [4]

— PubChem BioAssay (Tox21)
